Compound activity from PubChem BioAssay.
SIRT5 inh = SIRT5 desuccinylase inhibitors, primary screen, biochemical, fluorescence imaging, single point, set 5. Purified SirT5, succinyl-peptide AMC, trypsin-coupled fluorescence. 1.1% of 330,000 active. inhibition, % at 15 µM. AID 652115, 2013. NAD-dependent protein deacylase sirtuin-5, mitochondrial (Homo sapiens), Q9NXA8; in the data active = inhibition above about 15%
Target sequence (Q9NXA8 whole entry, looked up): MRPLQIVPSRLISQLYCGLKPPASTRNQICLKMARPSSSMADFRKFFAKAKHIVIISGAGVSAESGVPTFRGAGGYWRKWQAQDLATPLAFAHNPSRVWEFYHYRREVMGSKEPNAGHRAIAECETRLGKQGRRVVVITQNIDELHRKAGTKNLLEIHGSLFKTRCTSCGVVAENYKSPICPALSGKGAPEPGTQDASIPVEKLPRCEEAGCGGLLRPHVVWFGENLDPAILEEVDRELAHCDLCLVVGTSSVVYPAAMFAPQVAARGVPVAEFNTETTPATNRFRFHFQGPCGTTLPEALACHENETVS
HDAC3 inh = HDAC3 deacetylase inhibitors, primary screen, biochemical, fluorescence, cell-free homogeneous | recombinant HDAC3, fluorogenic peptide/trypsin coupled | inhibition, % at 8.3 µM | 0.15% of 320,000 active; in the data active = inhibition above about 26%, passing the limit was not always enough
ERAP1 inh = human ERAP1 aminopeptidase inhibitors, primary screen, biochemical, single point, plate reader | 0.15% of 340,000 active | recombinant ERAP1, Leu-AMC fluorescence, 60 min | inhibition, % at 10.7 µM | Endoplasmic reticulum aminopeptidase 1 (Homo sapiens), Q9NZ08 | AID 652197, 2013;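 active = mean replicate inhibition of at least 30%, or all replicates individually reaching that 30% level; inactive = mean below 30% and not every replicate reaching it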;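 note: 0% = neutral control wells and 100% = L-leucinethiol positive control wells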
PDI turbidity = inhibitors of human PDI, primary screen, biochemical, turbidity, single point, plate reader | Protein disulfide-isomerase (Homo sapiens), P07237 | inhibition, % at 10 µM | PDI insulin aggregation turbidity, A650, 90 min | 0.052% of 350,000 active;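 active = mean inhibition across replicates of 30% or more, whatever share of single replicates reach that level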
ERp5 block = inhibitors of ERp5-driven insulin aggregation, primary screen, biochemical, turbidity, absorbance 650 nm, single point; Protein disulfide-isomerase A6 (Homo sapiens), Q15084; 90 min; inhibition, % at 9.99 µM; 0.05% of 350,000 active; AID 651711, 2012;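 active = mean replicate inhibition above about 25%, with every replicate also reaching it, limit read from the data, passing the limit was not always enough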
* hit, by the source's call; . = no result given; ! = not confirmed by another sample. The full list was thinned out, with hits kept by preference.

SMILES	SIRT5 inh	HDAC3 inh	ERAP1 inh	PDI turbidity	ERp5 block
Cc1nnc(SCC(=O)Nc2ncc3c(n2)CC(c2ccccc2)CC3=O)s1 (stereo not drawn)	28.2*	-2.6	-2.8	13.7	2.2
COc1ccc(NC(=O)N(C)C[C@@H]2Oc3cc(C#CCC(C)C)ccc3S(=O)(=O)N([C@@H](C)CO)C[C@@H]2C)cc1	29.2*	.	1.5	.	2.7
CCC(=O)Nc1ccc2c(c1)C(=O)N(C)C[C@@H](OC)[C@@H](C)CN(C(=O)C1CCC1)[C@H](C)CO2	-9.2	.	-0.3	.	1.2
Cc1nc2c(-c3ccccc3)c(C)[nH]n2c(=O)c1Cc1ccccc1	-1.3	-5.3	-3.1	-2.9	-3.4
Cc1cc(Br)cc2c(C(=O)NCC3CCCO3)cc(-c3cccs3)nc12 (stereo not drawn)	-0.1	1.5	1.4	-4.2	1.2
COc1ccccc1-c1ccc2c(c1)O[C@@H](CN(C)C(=O)c1ccccc1)[C@@H](C)CN([C@@H](C)CO)S2(=O)=O	-5.8	.	1.6	.	5.0
COc1ccc(NC(=O)N(C)C[C@H]2Oc3cc(C#CCC(C)C)ccc3S(=O)(=O)N([C@@H](C)CO)C[C@@H]2C)cc1	32.7*	.	-1.5	.	8.7
CO[C@@H]1CN(C)C(=O)c2ccc(NC(=O)c3cc(C)on3)cc2OC[C@@H](C)N(CC2CC2)C[C@H]1C	-0.6	.	2.6	.	.
COc1ccc(C2CC(=O)N3CN(Cc4ccco4)CSC3=C2C#N)cc1 (stereo not drawn)	.	36.9*	.	-0.4	.
CC(C)CC#Cc1ccc2c(c1)O[C@@H](CN(C)Cc1cccnc1)[C@@H](C)CN([C@H](C)CO)S2(=O)=O	.	.	.	.	-3.2
CCOc1ccc(NC(=O)Nc2cc(-c3ccccc3)sc2C(=O)OC)cc1	16.2*	4.0	1.7	9.4	3.8
C[C@H](CO)N1C[C@H](C)[C@@H](CN(C)CC2CCCCC2)Oc2ccc(NC(=O)Nc3ccc4c(c3)OCO4)cc2CC1=O	15.9*	.	0.9	.	4.0
CCN1/C(=C/C=C/C=C/C=C/c2sc3ccccc3[n+]2CC)Sc2ccccc21	-1.9	6.2	30.6*	-62.1	0.0
O=C(O)c1cccc(-n2cccc2/C=C2/NC(=O)N(c3cccc(Cl)c3)C2=O)c1	9.2	3.1	17.4	-1.3	-8.7
CC(C)CC#Cc1cnc2c(c1)C(=O)N([C@H](C)CO)C[C@@H](C)[C@H](CN(C)S(=O)(=O)c1cccs1)O2	2.2	.	0.4	.	-2.3
O=C(O)CC(C(=O)O)N1C(=O)/C(=C/C=C/c2ccco2)SC1=S (stereo not drawn)	30.2*	5.4	25.8	4.0	6.8
COc1cccc(S(=O)(=O)Nc2ccc3c(c2)[C@@H]2C[C@H](CC(=O)O)O[C@H](CO)[C@@H]2O3)c1	-0.5	.	0.1	.	-5.2
CC(=O)N1[C@H](C)C=C[C@]1(Cc1ccccc1)C(=O)NCc1cc(F)cc(C(F)(F)F)c1	23.4*	11.7	-2.3	16.4	-1.4
O=C(C[C@H]1CC[C@H]2[C@@H](COC[C@@H](O)CN2Cc2ccc(Oc3ccccc3)cc2)O1)N1CCc2ccccc2C1	1.0	.	0.0	.	0.6
COc1ccc(S(=O)(=O)n2nc(OC(=O)c3ccco3)cc2N)cc1	.	71.2*	.	5.0	.
NC(=O)c1ccc(OCC(F)(F)C(F)(F)C(F)(F)C(F)(F)C(F)(F)C(F)F)cc1	-2.4	30.9*	12.1	1.2	-1.0
CC(C)NC(=O)Nc1ccc2c(c1)C(=O)N([C@H](C)CO)C[C@@H](C)[C@@H](CN(C)Cc1ccc(C(F)(F)F)cc1)OCCCC[C@H](C)O2	2.8	.	2.0	.	-4.7
Cc1cnc(C(=O)OCC(=O)Nc2cccc(S(=O)(=O)N3CCCCC3)c2)cn1	28.0*	-0.7	0.3	-16.5	-6.9
CN1[C@@H]2Cn3c(ccc(-c4ccccc4)c3=O)[C@H]1[C@@H](C(=O)Nc1nccs1)[C@@H]2CO	-8.8	.	1.0	.	-8.7
CCCNC(=O)N1C[C@H](O)COC[C@H]2O[C@H](CC(=O)N[C@@H]3CCN(Cc4ccccc4)C3)CC[C@@H]21	7.3	.	1.7	.	-2.3
COc1cc(/C=C2/SC(=S)N(CC(=O)O)C2=O)ccc1OC(=O)c1ccco1	4.2	20.2	55.7*	17.4	-1.2
CCCN(C)C[C@@H]1Oc2cc(C#CC3(O)CCCC3)ccc2S(=O)(=O)N([C@H](C)CO)C[C@@H]1C	6.2*	.	2.3	.	3.5
